For eight molecules, growth results are on record in PubChem BioAssay (NCI).

Holding throughout (assay): NCI-60 one-dose screen, 48 h (100 = growth as untreated, 0 = no growth, -100 = all killed)
One assay deals with HT29 colon. Conditions: 10 µM unless noted.
In the next assay the test system is SNB-75 CNS. The following applies: 10 µM unless noted.
Another assay relates to SNB-19 CNS. The following applies: 10 µM unless noted.
The test system of the next assay is U251 CNS. The following applies: 10 µM unless noted.
For a further assay, the system named is PC-3 prostate. The following applies: 10 µM unless noted.
A further assay relates to SK-MEL-5 melanoma. Conditions: 10 µM unless noted.
A further assay relates to UACC-62 melanoma. Conditions: 10 µM unless noted.
The next assay relates to LOX IMVI melanoma. The following applies: 10 µM unless noted.
The subject of another assay is SK-MEL-28 melanoma. The following applies: 10 µM.
For a further assay, the system named is SK-MEL-2 melanoma. The following applies: 10 µM unless noted.
For the next assay, the system named is EKVX NSCLC. The following applies: 10 µM unless noted.
The test system of the next assay is SN12C renal. Conditions: 10 µM unless noted.
The next assay has as its system UO-31 renal. The following applies: 10 µM unless noted.
The test system of a further assay is TK-10 renal. Conditions: 10 µM unless noted.
In a further assay the test system is ACHN renal. The following applies: 10 µM unless noted.
The subject of a further assay is A498 renal. Conditions: 10 µM unless noted.
A further assay has as its system MOLT-4 leukemia. The following applies: 10 µM unless noted.
In a further assay the test system is SR leukemia. Conditions: 10 µM unless noted.
The subject of the next assay is CAKI-1 renal. Conditions: 10 µM unless noted.
The next assay deals with CCRF-CEM leukemia. Conditions: 10 µM unless noted.

Compounds without any hit were thinned out: in the full panel of roughly 83,000, 20% have a hit.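 Negative percent growth values reflect cell death: -40 means 40% of the cells present at the start died, and -100 means all died.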 Unmarked numbers belong to inactive results. The source made the active and inactive calls. Rule for the calls: active = growth percent below 10; inactive = the rest.

As for `COC(=O)/C(=C\c1c(C)[nH]c2ccccc12)S(=O)(=O)c1ccccc1`, the growth with HT29 colon was 9.54% (active); in the assay on SNB-75 CNS, -8.87% (active); with SNB-19 CNS, 19.1%; with U251 CNS, 25.7%; in the assay on PC-3 prostate it was -1.81% (active); with SK-MEL-5 melanoma it was 34.1%. The growth is 53.8% in the assay on UACC-62 melanoma; 15.6% in the assay with LOX IMVI melanoma; 16.6% in the assay with SK-MEL-28 melanoma; 23.9% in the assay with SK-MEL-2 melanoma; 61.3% in the assay with EKVX NSCLC; 39.7% with SN12C renal. The growth with UO-31 renal was 23.8%; in the assay with TK-10 renal, 46.8%; with ACHN renal it was 49.1%; in the assay on A498 renal, -3.18% (active); with MOLT-4 leukemia, 15.5%; with SR leukemia, 27.2%.

Turning to `COc1cc(CNC(=O)Cc2ccccc2)ccc1OCc1cn(-c2ccc(F)cc2)nn1`, the growth in the assay with HT29 colon is 111%; in the assay on SNB-75 CNS, 91.7%; with SNB-19 CNS, 103%; with U251 CNS, 97.3%; in the assay with PC-3 prostate it was 98.5%; in the assay with SK-MEL-5 melanoma it was 89.1%. Besides, the growth in the assay on UACC-62 melanoma is 85.3%; in the assay on LOX IMVI melanoma it was 99.6%; in the assay on SK-MEL-28 melanoma, 103%; in the assay on SK-MEL-2 melanoma, 101%; in the assay with EKVX NSCLC, 94.2%; in the assay with SN12C renal it was 93.1%. The growth with UO-31 renal is 80.7%; in the assay on TK-10 renal, 112%; with ACHN renal, 94.9%; with CAKI-1 renal, 91.2%; with CCRF-CEM leukemia, 100%; with MOLT-4 leukemia, 114%. The growth in the assay on SR leukemia was 106%.

`COc1cc(/C=C/C(=O)c2ccc(Nc3nc(NCCO)nc(N4CCOCC4)n3)cc2)cc(OC)c1OC`: the growth was 5.79% (active) with HT29 colon; 10.4% in the assay with SNB-75 CNS; 30.5% with SNB-19 CNS; 14.6% in the assay on U251 CNS; 31% with PC-3 prostate; 10.5% in the assay on SK-MEL-5 melanoma. Besides, the growth with UACC-62 melanoma was -31.7% (active); in the assay with LOX IMVI melanoma it was 11.1%; with SK-MEL-28 melanoma it was 48.4%; with SK-MEL-2 melanoma, 50.6%; with EKVX NSCLC it was 21.7%; with SN12C renal it was 16.3%. The growth with UO-31 renal was 25.4%; in the assay with TK-10 renal, 35.3%; in the assay on CAKI-1 renal, 23.6%; with A498 renal it was 2.25% (active); in the assay with MOLT-4 leukemia it was 0.216% (active); with SR leukemia it was 17.4%.

Regarding `N#C/C(=C\c1c(-c2ccccc2)[nH]c2ccccc12)S(=O)(=O)c1ccccc1`, the growth in the assay on HT29 colon was 18.3%; in the assay on SNB-75 CNS, 12.4%; with SNB-19 CNS, 40.3%; in the assay on U251 CNS it was 33.4%; in the assay with PC-3 prostate, 5.37% (active); in the assay with SK-MEL-5 melanoma it was 11.6%. Moreover, the growth in the assay on UACC-62 melanoma is 34.3%; in the assay with LOX IMVI melanoma, 42.7%; in the assay on SK-MEL-28 melanoma, 52.4%; in the assay on SK-MEL-2 melanoma, 46.6%; in the assay with EKVX NSCLC, 61.7%; in the assay on SN12C renal it was 54%. Moreover, the growth was 51.2% with UO-31 renal; 69.4% in the assay with TK-10 renal; 59.4% in the assay with ACHN renal; 41.5% with CAKI-1 renal; 24.2% in the assay with A498 renal; 33.7% in the assay with MOLT-4 leukemia. Further, the growth with SR leukemia was 17.9%.

As for `CN1CCN(Cc2ccc(NC(=O)c3[nH]ncc3Nc3cc(OC4CCCC4)ncn3)cc2)CC1`, the growth is 14.3% with HT29 colon; 61.7% in the assay on SNB-75 CNS; 59.8% with SNB-19 CNS; 41.1% with U251 CNS; 8.34% (active) in the assay on PC-3 prostate; 14.5% in the assay on SK-MEL-5 melanoma. In addition, the growth in the assay with UACC-62 melanoma was 29.2%; in the assay on LOX IMVI melanoma, 17.9%; in the assay on SK-MEL-28 melanoma, 53.1%; in the assay with SK-MEL-2 melanoma, 49.4%; in the assay on EKVX NSCLC, 60.1%; in the assay with SN12C renal, 24.9%. Also, the growth was 25.8% in the assay on UO-31 renal; 88.3% in the assay with TK-10 renal; 8.8% (active) with ACHN renal; 49.6% in the assay on A498 renal; 5.67% (active) in the assay on CCRF-CEM leukemia; 5.56% (active) in the assay on MOLT-4 leukemia. Further, in the assay on SR leukemia, the growth was 4.42% (active).

For the molecule `CCCCCCCCCCCCCCn1cc(C2=C(c3coc4ccc(OC)cc34)C(=O)NC2=O)c2ccccc21`, the growth in the assay with HT29 colon is 77.1%; in the assay on SNB-75 CNS, 80.6%; in the assay with SNB-19 CNS it was 101%; in the assay on U251 CNS, 97.9%; in the assay with PC-3 prostate, 109%; in the assay with SK-MEL-5 melanoma, 107%. The growth was 95.9% in the assay on UACC-62 melanoma; 101% with LOX IMVI melanoma; 101% with SK-MEL-28 melanoma; 104% with SK-MEL-2 melanoma; 90.9% in the assay with EKVX NSCLC; 100% in the assay with SN12C renal. Moreover, the growth in the assay with UO-31 renal was 83.5%; with TK-10 renal it was 102%; in the assay with ACHN renal it was 102%; in the assay on CAKI-1 renal it was 88.8%; with SR leukemia, 111%.

On to `Cc1cc2c(c(C)c1Cl)C(=O)/C(=C/c1ccco1)O2`, for which the growth with HT29 colon was 98.3%; with SNB-75 CNS it was 76.7%; with SNB-19 CNS it was 95.2%; in the assay on U251 CNS, 96.2%; in the assay on PC-3 prostate it was 98.5%; with SK-MEL-5 melanoma it was 69.9%. Further, the growth in the assay with UACC-62 melanoma is 88.7%; in the assay with LOX IMVI melanoma it was 93%; in the assay on SK-MEL-28 melanoma, 107%; in the assay with SK-MEL-2 melanoma, 102%; with EKVX NSCLC, 83.4%; in the assay on SN12C renal it was 96%. Moreover, the growth was 78.3% in the assay with UO-31 renal; 93.9% in the assay with TK-10 renal; 92.2% in the assay on ACHN renal; 104% in the assay with A498 renal; 95.6% in the assay on CCRF-CEM leukemia; 97.3% in the assay with MOLT-4 leukemia. In addition, the growth with SR leukemia was 69.7%.

For the molecule `CNCCNc1nc2ccccc2c2c(=O)c3cccc(C)c3sc12`, the growth was -25.6% (active) in the assay on HT29 colon; 38.4% in the assay with SNB-75 CNS; 53.2% with SNB-19 CNS; 25.4% in the assay with U251 CNS; 41.4% in the assay on PC-3 prostate; 46.3% in the assay on SK-MEL-5 melanoma. The growth is 42% in the assay on UACC-62 melanoma; -85.6% (active) with LOX IMVI melanoma; -60.1% (active) with SK-MEL-28 melanoma; 91.4% in the assay with SK-MEL-2 melanoma; 46.4% in the assay on EKVX NSCLC; 32.5% with SN12C renal. The growth in the assay on UO-31 renal is 29.6%; in the assay with TK-10 renal, 41.7%; with ACHN renal it was -29.9% (active); in the assay on CAKI-1 renal, 17.9%; in the assay with CCRF-CEM leukemia it was 21%; in the assay on MOLT-4 leukemia it was -29.5% (active). For the same molecule, the growth in the assay on SR leukemia is -29.9% (active).
